Each structure is given as a SMILES string. Active and inactive are the calls of the source.

This is an account of results in PubChem BioAssay.

Test [1] in a line: compounds binding Alexa647 anti-His antibody – biochemical, small-molecule microarray, 635 nm fluorescence, artefact control for SMM control protein annotation, primary screen (AID 1128).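 Further: score merges feature fluorescence with signal-to-noise for each printed compound spot.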 The conditions noted are these: higher = more signal.
Test [2] has as its system Human papillomavirus type 1a E7 protein (residues 1-88). Put plainly: HPV1a E7 small-molecule binders, primary screen, biochemical, small-molecule microarray, residues 1-88, 635 nm (AID 1129). The conditions noted are these: small-molecule microarray binding, fluorescence 635 nm; higher = more signal.
Test [3] has as its target Focal adhesion kinase 1 (Homo sapiens) (UniProt Q05397). Put plainly: PTK2 protein binding on printed compound slides – biochemical, small-molecule microarray, 635/667 nm fluorescence, BSA, DTT, primary screen (AID 1130).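 Further: composite of spot emission at 667 nm and signal to noise over triplicate slides.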 The note with it: 635 nm fluorescence, higher = more signal.
Test [4] has as its system Fibrinogen (Alexa647-labelled). Put plainly: Alexa647-fibrinogen binding to printed small molecules – biochemical, small-molecule microarray, 635/667 nm fluorescence, artefact control for SMM control-protein annotation, profiling panel (AID 1131).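 Further: z-score merges 667 nm fluorescence with per-spot signal-to-noise over triplicate slides.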 The note with it: fibrinogen-A647 binding fluorescence, higher = more signal.
For test [5], the target named is Follistatin (Homo sapiens) (UniProt P19883). Put plainly: FST protein binding to printed compounds – biochemical, small-molecule microarray, 635/667 nm fluorescence, primary screen (AID 1132). The note with it: 635 nm fluorescence, higher = more signal.
Test [6] deals with Fibroblast growth factor 2 (Homo sapiens) (UniProt P09038). In words: basic fibroblast growth factor binding to printed compounds – biochemical, small-molecule microarray, 635/667 nm fluorescence, primary screen (AID 1133). The note with it: FGF2, fluorescence 635/667, higher = more signal.
Test [7] in a line: JC-1 mitochondrial potential readout, lung cancer cells – cell-based, A549, JC-1 fluorescence, basal, 24 h, 100 nL, profiling panel (AID 1138).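 Further: A549 lung adenocarcinoma cells under basal conditions with no added stimulus; test concentration not given here.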 The conditions noted are these: higher = more signal.
The subject of a further test is Lefty1. In words: Lefty1 protein binding to printed compounds – biochemical, small-molecule microarray, 635/667 nm fluorescence, primary screen (AID 1139). The conditions noted are these: fluorescence 635/667, higher = more signal.
Test [8] deals with wheat germ agglutinin (Triticum aestivum), Alexa647-labelled. Put plainly: Alexa647-WGA lectin binding to printed small molecules – biochemical, small-molecule microarray, 635/667 nm fluorescence, artefact control for SMM control-protein annotation, profiling panel (AID 1140).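 Further: score merges 667 nm feature emission with signal to noise over triplicate slides.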 The conditions noted are these: WGA-A647 binding, 635 nm fluorescence, higher = more signal.
Test [9] concerns the target Luciferin 4-monooxygenase (Photinus pyralis) (UniProt P08659). Put plainly: inhibition of purified Photinus pyralis luciferase – biochemical, luminescence, purified enzyme, 2006 set, primary screen (AID 1141).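 Further: cell-free assay with purified firefly luciferase at 100 ng per well in PBS; test concentration not given here.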 The conditions noted are these: purified firefly luciferase, SteadyGlo luminescence, 30 min; higher = more signal, called active from +8 up or from −8 down.

Sequence of Follistatin (Homo sapiens) (P19883 whole entry, looked up): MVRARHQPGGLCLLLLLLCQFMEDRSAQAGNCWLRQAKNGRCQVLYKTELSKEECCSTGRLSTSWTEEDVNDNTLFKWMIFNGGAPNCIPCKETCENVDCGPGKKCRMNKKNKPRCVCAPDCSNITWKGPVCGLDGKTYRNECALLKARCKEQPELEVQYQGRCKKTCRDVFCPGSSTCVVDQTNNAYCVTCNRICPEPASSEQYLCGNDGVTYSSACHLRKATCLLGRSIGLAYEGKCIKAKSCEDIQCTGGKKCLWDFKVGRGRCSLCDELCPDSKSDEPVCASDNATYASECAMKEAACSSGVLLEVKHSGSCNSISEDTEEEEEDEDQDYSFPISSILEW
Sequence of Focal adhesion kinase 1 (Homo sapiens) (Q05397 whole entry, looked up): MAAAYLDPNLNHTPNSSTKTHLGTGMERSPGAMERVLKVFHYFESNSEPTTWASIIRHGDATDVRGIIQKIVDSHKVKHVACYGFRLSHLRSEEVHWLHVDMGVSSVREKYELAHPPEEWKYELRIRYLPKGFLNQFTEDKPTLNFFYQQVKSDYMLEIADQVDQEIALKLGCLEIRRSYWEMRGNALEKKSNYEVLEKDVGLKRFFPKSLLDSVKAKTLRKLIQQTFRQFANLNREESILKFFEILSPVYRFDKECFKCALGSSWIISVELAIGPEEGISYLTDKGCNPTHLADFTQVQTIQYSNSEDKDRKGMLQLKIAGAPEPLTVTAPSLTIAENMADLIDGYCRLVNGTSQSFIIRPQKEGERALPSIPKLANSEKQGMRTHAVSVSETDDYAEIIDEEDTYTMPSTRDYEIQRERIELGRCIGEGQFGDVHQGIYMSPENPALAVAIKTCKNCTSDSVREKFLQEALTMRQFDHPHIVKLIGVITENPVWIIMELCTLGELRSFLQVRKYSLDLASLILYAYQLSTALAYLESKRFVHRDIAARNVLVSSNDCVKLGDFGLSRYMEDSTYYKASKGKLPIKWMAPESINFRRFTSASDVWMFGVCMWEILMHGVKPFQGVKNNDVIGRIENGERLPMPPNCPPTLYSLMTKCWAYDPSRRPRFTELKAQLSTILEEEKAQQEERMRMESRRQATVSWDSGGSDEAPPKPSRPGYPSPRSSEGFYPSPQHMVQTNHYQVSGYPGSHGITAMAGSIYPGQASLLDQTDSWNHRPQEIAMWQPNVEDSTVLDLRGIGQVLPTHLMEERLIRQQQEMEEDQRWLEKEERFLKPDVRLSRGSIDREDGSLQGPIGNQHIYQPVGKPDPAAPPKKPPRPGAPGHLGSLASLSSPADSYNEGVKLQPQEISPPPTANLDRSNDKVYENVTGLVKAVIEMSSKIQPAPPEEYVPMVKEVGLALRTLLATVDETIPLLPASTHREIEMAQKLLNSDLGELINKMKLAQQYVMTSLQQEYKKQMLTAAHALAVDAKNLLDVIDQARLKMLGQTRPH
Sequence of Fibroblast growth factor 2 (Homo sapiens) (P09038 whole entry, looked up): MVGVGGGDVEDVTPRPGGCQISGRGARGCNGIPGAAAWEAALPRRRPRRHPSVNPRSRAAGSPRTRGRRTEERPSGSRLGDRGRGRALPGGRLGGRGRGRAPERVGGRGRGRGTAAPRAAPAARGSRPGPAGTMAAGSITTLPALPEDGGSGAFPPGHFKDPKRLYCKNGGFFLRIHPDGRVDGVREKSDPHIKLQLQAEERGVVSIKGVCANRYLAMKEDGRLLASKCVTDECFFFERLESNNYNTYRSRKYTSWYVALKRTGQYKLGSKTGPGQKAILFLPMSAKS
Sequence of Luciferin 4-monooxygenase (Photinus pyralis) (P08659 whole entry, looked up): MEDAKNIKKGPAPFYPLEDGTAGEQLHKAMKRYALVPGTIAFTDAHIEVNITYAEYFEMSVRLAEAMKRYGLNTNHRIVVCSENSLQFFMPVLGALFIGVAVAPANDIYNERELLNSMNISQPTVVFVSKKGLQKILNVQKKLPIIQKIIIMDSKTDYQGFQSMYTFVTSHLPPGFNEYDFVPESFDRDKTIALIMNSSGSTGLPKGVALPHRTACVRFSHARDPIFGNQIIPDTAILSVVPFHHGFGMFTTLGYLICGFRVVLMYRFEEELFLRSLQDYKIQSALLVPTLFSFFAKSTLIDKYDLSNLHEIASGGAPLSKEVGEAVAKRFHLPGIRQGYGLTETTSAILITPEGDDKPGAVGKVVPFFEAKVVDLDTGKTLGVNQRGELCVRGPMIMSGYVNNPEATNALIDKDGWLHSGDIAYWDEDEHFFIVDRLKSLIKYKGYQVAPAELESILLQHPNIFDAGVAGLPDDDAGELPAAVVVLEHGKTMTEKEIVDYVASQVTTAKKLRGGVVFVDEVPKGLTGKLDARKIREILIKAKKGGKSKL

Regarding `CC(C)(C)OC(=O)CC[C@]12N=C(c3ccc(OCCCO)cc3)O[C@H]1c1ccccc1N(CCS(=O)(=O)c1ccccc1)C2=O`, the composite z-score in test [1] is 1.99; in test [2], 1.24; in test [3] it was 0.895; in [4] it was 0.957; in [5], 1.17; in test [6] it was 0.596. Besides, the composite z-score in the test with Lefty1 amounted to 0.5; in test [8] it was 1.08. Further, the figures for the z-score in test [7] and in test [9] were 0.95 and -8.32 (active), respectively.
In the case of `COc1ccc([Si](C)(C)[C@H]2[C@H](CCO)O[C@@]3(C(=O)N(Cc4ccc(N5C(=O)COc6ccccc65)cc4)c4ccccc43)[C@@H]2C)cc1`, the composite z-score in [1] was 1.04; in [2] it was 0.0091; in test [3], -0.187; in [4], 0.27; in test [5], -0.566; in test [6], -0.684. Moreover, the composite z-score in the test with Lefty1 is -0.072; in test [8] it was 0.484. For the same molecule, the z-score in test [7] is 0.272; in test [9], 0.0706 (inactive).
Turning to `COc1ccc(C#Cc2ccc3c(c2)[C@]2(C(=O)N3)[C@H](c3ccccc3OCCO)N3[C@H](c4ccccc4)[C@H](c4ccccc4)OC(=O)[C@H]3[C@@H]2C(=O)O)cc1`, the composite z-score is 1.61 in test [1]; 1.22 in test [2]; 0.191 in [3]; 0.951 in test [4]; 0.694 in test [5]; 0.314 in test [6]. Besides, the composite z-score with Lefty1 is 1.15; in [8] it was 1.28. The z-score in test [7] is -2.59; in test [9], -3.9 (inactive).
Consider `CN1C(=O)C2C=CC(C(O)C3=C[C@H]4C[C@@H](C3)C4(C)C)N(Nc3ccccc3)C2C1=O` (stereo not given in full), for which the composite z-score in test [1] is 0.274; in [2] it was 1.19; in [3], 0.608; in test [4] it was 0.816; in test [5], 1.18; in test [6], 0.0364. Also, the composite z-score with Lefty1 came to 0.446; in [8] it was 0.782. Further, the results for the z-score in test [7] and in test [9] were -0.838 and -0.179 (inactive), respectively.
Regarding `COC(=O)C(CC#Cc1ccc2c(c1)[C@]1(C(=O)N2)[C@H](c2ccc(O)cc2)N2[C@H](c3ccccc3)[C@H](c3ccccc3)OC(=O)[C@H]2[C@@H]1C(=O)Nc1nc2ccccc2s1)C(=O)OC`, the composite z-score in test [1] was 1.8; in test [2] it was 1.22; in test [3], 0.833; in test [4], 0.96; in test [5], 1.1; in [6] it was 1.22. Moreover, the results for the composite z-score (with Lefty1; in test [8]) were 1.23 and 0.471, respectively. For the same molecule, the z-score is -1.7 in test [7] and -1.63 (inactive) in test [9].
With `O=C(O)[C@@]1(CCS(=O)(=O)c2ccccc2)COC(c2ccc(OCCCO)cc2)=N1`, the composite z-score in test [1] was -0.777; in [2], -0.0191; in [3] it was -0.283; in test [4] it was -1.2; in [5], 0.0153; in [6], -0.23. Also, the composite z-score in the test with Lefty1 was -1.34; in [8], -0.0996. In addition, the z-score is -0.487 in test [7] and 0.299 (inactive) in test [9].
As for `CCCC[C@@H]1C[C@H]1[C@@H](NC(=O)c1ccco1)c1ccc(C(=O)OC)cc1`, the composite z-score in [1] was -0.499; in test [2], 0.149; in test [3] it was 0.214; in test [4] it was 0.0507; in test [5] it was -0.943; in [6] it was -1.42. Further, the composite z-score in the test with Lefty1 is -0.431; in test [8], 0.586. The z-score in test [7] is -0.814; in test [9], 1.94 (inactive).
As to `O=C(NCc1ccccc1)[C@@]1(CCS(=O)(=O)c2ccccc2)N=C(c2ccc(OCCCO)cc2)O[C@H]1c1ccccc1`, the composite z-score is 1.52 in [1]; 1.26 in test [2]; 0.54 in [3]; 0.994 in [4]; 1.21 in [5]; -0.0657 in [6]. In addition, the composite z-score in the test on Lefty1 came out at 0.116; in test [8], 1.1. For the same molecule, the figures for the z-score in [7] and in test [9] were -0.346 and 0.548 (inactive), respectively.
Consider `[N-]=[N+]=NCc1ccccc1C[C@]1(C(=O)N2CCOCC2)N=C(c2ccc(OCCCO)cc2)O[C@H]1c1ccccc1N=[N+]=[N-]`, for which the composite z-score in [1] amounted to 0.595; in [2], 1.23; in test [3] it was 0.0652; in test [4], 0.987; in [5], 1.33; in test [6], 0.823. For the same molecule, the values for the composite z-score (in the test with Lefty1; in test [8]) were 1.31 and 1.03, respectively. Further, the results for the z-score in test [7] and in test [9] were 0.274 and -7.46 (inactive), respectively.
For the molecule `CC(=O)NCCCC[C@@H]1NC(=O)[C@@H]2C[C@H](C(=O)NCCCCN(C)C)[C@H](c3cccc(OCCO)c3)N2C1=O`, the composite z-score is 0.605 in test [1]; -0.158 in [2]; -0.208 in test [3]; -0.908 in test [4]; 1.21 in [5]; 1.08 in [6]. The composite z-score in the test with Lefty1 was 0.471; in test [8] it was -0.159. The z-score in test [7] was -0.446; in test [9], 0.603 (inactive).
With `C=C/C=C/[C@H]1C(=C)CN([C@@H](Cc2ccccc2)C(=O)OC)[C@@H]1[C@H](O)Cc1ccccc1`, the composite z-score in test [1] is -0.677; in test [2] it was -0.748; in test [3], -0.526; in test [4], -0.108; in test [5], 0.174; in [6], -0.348. In addition, the composite z-score in the test with Lefty1 is -0.426; in test [8], 0.0321. Further, the z-score is 0.0936 in test [7] and -0.494 (inactive) in test [9].
On to `O=C1C[C@]2(c3ccc([N+](=O)[O-])cc3)C(=O)N(CCN3CCOCC3)c3cc(CO)ccc3[C@H]2N1C1CCCCC1`, for which the composite z-score in [1] is -0.106; in [2], -1.24; in test [3], -0.617; in [4], 0.975; in [5] it was -0.414; in test [6] it was 0.189. In addition, the composite z-score in the test with Lefty1 is -0.599; in test [8] it was 0.409. Also, the z-score in test [7] was 0.631; in test [9], -0.648 (inactive).
`COC(=O)c1c(CC[C@@H](CO)NC(=O)N[C@@H](C)Cn2cc(C3(O)CCCCC3)nn2)oc(C(C)=O)c1C(=O)OC`: the composite z-score in test [1] is 2.77; in test [2] it was 1.12; in [3], -0.262; in test [4] it was 0.747; in test [5], 1.22; in test [6] it was 1.29. Besides, the composite z-score with Lefty1 was determined as 1.66; in [8], 0.696. For the same molecule, the z-score in test [7] is -1; in test [9], 0.599 (inactive).
Turning to `O=C1OCC=C[C@H]2OC34C=CCN(CCN5CCOCC5)C(=O)[C@H]3N(CCCO)C(=O)[C@@H]4[C@@H]12` (stereo not given in full), the composite z-score in test [1] was 0.314; in [2], 0.323; in test [3], 0.574; in test [4], 0.38; in test [5] it was 0.216; in test [6] it was -0.344. Moreover, the composite z-score was 0.606 with Lefty1 and 0.114 in [8]. The z-score is -0.798 in test [7] and -0.206 (inactive) in test [9].
